Results published in PubChem BioAssay AID687020 (Broad Institute, 2013).
In all, about 1,400 compounds went through this assay and about 100 (7.1%) were called active. The rule behind the calls is not given here. These entries were drawn from the full list. A call without a number means that no potency is given here. Potency and affinity values are given separately.

assay: Vero cell toxicity, dose response, cytotoxicity control, plate reader, cherry-pick samples (AID 687020); conditions: Vero cells toxicity; series mostly up to 19.5 µM;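 note: compounds incubated with cells for three days before luminescence read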

Row | SMILES | outcome
1 | COc1ccc(C(C)NC(=O)c2ccccc2Cl)cc1OC (centres undefined) | inactive
2 | CCS(=O)(=O)Nc1ccc(C(=O)NCCSc2ccccc2)cc1 | inactive
3 | COc1ccccc1N(CC(=O)N1CCCC1)S(=O)(=O)c1ccc(C)cc1 | inactive
4 | COc1ccc(C(=O)N2CCN(C3CCCCC3)CC2)cc1OC | inactive
5 | COc1ccc(OC)c(-c2cc(C(=O)NC3CCCC3)c3ccccc3n2)c1 | inactive
6 | COc1ccc(-c2nc(NCCCN(C)C)c3ccccc3n2)cc1 | inactive
7 | Cc1cc(N2CCN(C)CC2)n2nc(-c3ccc(Cl)cc3)nc2n1 | inactive
8 | COc1ccc2nc(NN=Cc3cccc(C)n3)cc(C)c2c1 | inactive
9 | C[C@@H]1CCCCO[C@@H](CN(C)Cc2ccc(C(=O)O)cc2)[C@H](C)CN([C@H](C)CO)C(=O)c2cc(NC(=O)c3ccccc3)ccc2O1 | inactive
10 | C[C@@H]1CN([C@H](C)CO)C(=O)c2cc(NC(=O)c3ccccc3)ccc2O[C@@H](C)CCCCO[C@@H]1CN(C)Cc1ccc(C(=O)O)cc1 | inactive
11 | Cc1ccc(CN(C)c2ccc(S(=O)(=O)N3CCCC3)cn2)cc1 | inactive
12 | COc1cc(C(=O)NCc2cccc(Cl)c2)ccc1OCC(=O)N1CCOCC1 | inactive
13 | COc1ccc(C(=O)NCCOc2cccc(Oc3ccccc3)c2)cc1OC | inactive
14 | O=C(C[C@@H]1CC[C@@H]2[C@H](COC[C@H](O)CN2Cc2cccc(Cl)c2)O1)N1CCOCC1 | inactive
15 | COC(=O)C1=C(C)N(Cc2cccc(C(F)(F)F)c2)C(=NCC2CC2)NC1c1ccc(F)cc1 (centres undefined) | inactive
16 | C[C@@H]1CN([C@@H](C)CO)C(=O)c2cc(NS(=O)(=O)c3ccc(F)cc3)ccc2O[C@@H](C)CCCCO[C@@H]1CN(C)C(=O)CCCN(C)C | inactive
17 | CCOC(=O)Nc1ccc(N2CCOCC2)c(S(=O)(=O)N2CCOCC2)c1 | inactive
18 | CCCCN1C[C@H](Cc2ccccc2)[C@@H](CC(=O)Nc2ccccc2)C1=O | inactive
19 | O=C(CC1NCCN(Cc2ccccc2)C1=O)Nc1ccccc1 (centres undefined) | inactive
20 | Cc1ccc(S(=O)(=O)N(c2nc(NC(C)C)nc(NC(C)C)n2)n2cnnc2)cc1 | inactive
21 | C=CCOc1ccccc1OCC(O)CNC(C)C (centres undefined) | inactive
22 | N#C[C@@H]1[C@H](c2ccc(C#Cc3ccccc3F)cc2)[C@H](CO)N1C(=O)C1CCC1 | inactive
23 | CC(C)CCn1c2ccccc2c2cc(CC(N)=O)ccc21 | inactive
24 | CC1(Cc2cccc(F)c2)C(=O)Nc2ccc(-c3cccnc3)cc21 (centres undefined) | inactive
25 | COc1cc(OC)cc(C(=O)Nc2ccc3nc4n(c(=O)c3c2)CCCC4)c1 | inactive

Row | SMILES | outcome
26 | O=C(Nc1ccc2nc3n(c(=O)c2c1)CCCC3)c1ccccc1F | inactive
27 | CC(C)(C)c1ccc(C(=O)Nc2ccc3c(c2)C(=O)NC3=O)cc1 | inactive
28 | CC(NC(=O)c1ccccc1)C(=O)OCn1nnc2ccccc2c1=O (centres undefined) | inactive
29 | CCCc1nc2ccccc2n1C(C)C(=O)NC(C)(C)C (centres undefined) | inactive
30 | Cc1cc(C)cc(NC(=O)Cn2nnc(C(=O)NCc3cccs3)c2N)c1 | inactive
31 | CN(C)CCCN1c2ccccc2Sc2ccc3ccccc3c21 | inactive
32 | CC(C)NC(=O)Nc1ccc2c(c1)C(=O)N([C@H](C)CO)C[C@H](C)[C@H](CN(C)CC1CC1)OCCCC[C@@H](C)O2 | inactive
33 | CCCN1[C@H](C(=O)NCC(F)(F)F)[C@@H](CO)[C@@H]2Cn3c(ccc(-c4ccccc4)c3=O)[C@@H]21 | inactive
34 | CCOC(=O)c1ccc(NC(=O)c2nc[nH]c2C(=O)NC[C@H](C)O)cc1 | inactive
35 | C[C@H](CO)N1C[C@H](C)[C@@H](CN(C)S(C)(=O)=O)Oc2ccc(NC(=O)Nc3ccccc3)cc2C1=O | inactive
36 | CCN(C)C1CN(Cc2cn(Cc3ccccc3)nn2)S(=O)(=O)C1 (centres undefined) | inactive
37 | Cc1ccc(Cn2cc(CN3CC(N4CCSCC4)CS3(=O)=O)nn2)cc1 (centres undefined) | inactive
38 | COc1ccc(-c2cnc3n2CCCCC3)cc1 | inactive
39 | CC(=O)N1CCN(C(=O)COC(=O)COc2c(C)cc(C)cc2C)CC1 | inactive
40 | Cc1ccc(S(=O)(=O)N2CCOCC2)cc1NC(=O)CN(C)CC(=O)Nc1cccc(F)c1 | inactive
41 | COc1cccc(NC(=O)CN(C)C(=O)Cc2ccc3c(c2)OCCO3)c1 | inactive
42 | COC(=O)c1cn(C(=O)c2ccc(OC)c(OC)c2)c2ccccc12 | inactive
43 | COc1ccc(COC(=O)C2=C(C)NC(=O)NC2c2ccccc2F)cc1 (centres undefined) | inactive
44 | CCCN1CCC(=O)N([C@H](CSc2ccccc2)Cc2ccccc2)CC1 | inactive
45 | CC(C)C[C@@H](COc1ccccc1)N1CCN(CCc2ccccc2)CCC1=O | inactive
46 | CCN(CC)C(=O)C1CCN(Cc2ccc(OCc3ccccc3)cc2)CC1 | inactive
47 | N#CC[C@H](c1ccccc1)N1CCN(Cc2ccccc2)CCC1=O | inactive
48 | Cc1noc(C)c1NC(=O)Nc1ccc2c(c1)CC(=O)N([C@@H](C)CO)C[C@H](C)[C@@H](CN(C)C(=O)Nc1ccccc1)O2 | inactive
49 | CCOc1ccc2[nH]cc(S(=O)(=O)c3ccc(C)cc3)c(=O)c2c1 | inactive
50 | COc1ccc(NC(=O)c2cc3ccccc3cc2O)cc1 | inactive

Row | SMILES | outcome
51 | O=C(Oc1ccccc1)c1ccccc1C(=O)Oc1ccccc1 | inactive
52 | COc1ccc(N2CCN(CC(O)COc3ccc(F)cc3)CC2)cc1 (centres undefined) | inactive
53 | Clc1cc(Br)ccc1OCCCn1ccnc1 | inactive
54 | Clc1cc(Br)ccc1OCCOCCN1CCCC1 | inactive
55 | N#CCc1ccc(NC(=O)c2cc(S(=O)(=O)N3CCOCC3)ccc2Cl)cc1 | inactive
56 | COc1ccc(-c2cc(N3C(=O)Nc4ccccc4N3O)n[nH]2)cc1OC | inactive
57 | CCNC(=O)N(C)C[C@H]1N[C@@](CC)(C(=O)OC)[C@H]2C(=O)N(Cc3ccccc3)C(=O)[C@@H]12 | inactive
58 | Cc1ccccc1N1Cc2ccccc2C1=O | inactive
59 | CN1CCN(S(=O)(=O)c2cccs2)CC1 | inactive
60 | COC(=O)N1CCCCC1c1cc(C(=O)Nc2ccccc2Cl)no1 (centres undefined) | inactive
61 | COc1ccc(S(=O)(=O)N2CCCCC2c2cc(C(=O)Nc3ccccc3)no2)cc1 (centres undefined) | inactive
62 | Cc1ccc(F)cc1C(=O)N1CCCCC1c1cc(C(=O)NC(C)C)no1 (centres undefined) | inactive
63 | O=C(NCc1ccc(Cl)c(Cl)c1)c1cc(C2CCCCN2C(=O)OCCF)on1 (centres undefined) | inactive
64 | Cc1ccc(NC(=O)C2CCN(S(C)(=O)=O)CC2)cc1Cl | inactive
65 | C[C@H](NC(=O)[C@H]1[C@H](CO)[C@H]2Cn3c(cccc3=O)[C@@H]1N2Cc1cccnc1)c1ccccc1 | inactive
66 | CC(C)(C(=O)N1CCC1(C)C(=O)Nc1ccccc1Br)c1ccccc1 (centres undefined) | inactive
67 | Cc1c(C(=O)NCc2ccc(C#N)cc2)sc(=O)n1Cc1ccccn1 | inactive
68 | Cc1ccc2oc(C(=O)N(Cc3ccncc3)CC3CCCO3)c(C)c2c1 (centres undefined) | inactive
69 | COc1ccc2oc(C(=O)OC(C)C(=O)N3CCC(C)CC3)c(C)c2c1 (centres undefined) | inactive
70 | Cc1ccc(S(=O)(=O)Nc2ccc(O)c3ncccc23)cc1 | inactive
71 | COCCNC(=O)C1CCC(CNS(=O)(=O)c2ccc(F)cc2)CC1 (centres undefined) | inactive
72 | CCCC(=O)Nc1ccc2nn(-c3ccc(OC)cc3)nc2c1 | inactive
73 | COc1cc(C(=O)OCCCN2CCOCC2)cc(OC)c1OC | inactive
74 | CCN(CC)S(=O)(=O)c1cccc(C(=O)NCC2(N3CCOCC3)CCCCC2)c1 | inactive
75 | CC(C)C[C@@H](CN1C(=O)C(=O)NC[C@@H]1CC(C)C)NC(=O)Cc1ccccc1 | inactive

Row | SMILES | outcome
76 | CCNC(=O)C[C@H]1CC[C@H]2[C@@H](COC[C@H](O)CN2Cc2ccc(Cl)c(Cl)c2)O1 | inactive
77 | C=Cc1ccc(Cn2c(C)c(C(=O)NCc3cccc(C(F)(F)F)c3)sc2=O)cc1 | inactive
78 | Cc1cccc(C)c1NC(=O)C1(C)CSCC(=O)N1Cc1cccc(C(F)(F)F)c1 (centres undefined) | inactive
79 | CC(=O)Nc1ccc(OCCCN2CCC(C(O)(c3ccccc3)c3ccccc3)CC2)cc1 | inactive
80 | O=C(Nc1ccc(F)cc1)C1CCCN(S(=O)(=O)c2ccc3[nH]c(=O)ccc3c2)C1 (centres undefined) | inactive
81 | Cc1ccc(NC(=O)C2(c3cccs3)CCOCC2)cc1C | inactive
82 | Cc1ccc(NC(=O)CN2CCC(NC(=O)c3cccc(F)c3)CC2)cc1C | inactive
83 | Nc1nc2c(ncn2[C@@H]2O[C@H](CNCc3ccc(F)c(N4CCOCC4)c3)[C@@H](O)[C@H]2O)c(=O)[nH]1 | inactive
84 | CC1(c2nnnn2Cc2ccccc2)CCC(=O)N1CCCn1ccnc1 (centres undefined) | inactive
85 | COc1ccc(NC(=O)CN(C)C(=O)CC2CCCC2)cc1 | inactive
86 | COC(=O)c1c(-c2ccc(OC)cc2)sc2cc3c(cc12)OCO3 | inactive
87 | Nc1sc(-c2ccccc2)cc1C(=O)NCCN1CCOCC1 | inactive
88 | CC1CCN(C(=O)COC(=O)CNC(=O)c2ccccc2F)CC1 | inactive
89 | COc1ccc(-c2nc(CN3CCC(C(=O)N4CCOCC4)CC3)c(C)o2)c(OC)c1 | inactive
90 | O=C(NCC1CCCCC1)[C@H]1[C@H](CO)[C@H]2Cn3c(cccc3=O)[C@@H]1N2CCc1ccccc1 | inactive
91 | O=C(c1cccnc1)N1CC2(C1)[C@H](c1ccccc1)[C@@H](CO)N2Cc1ccccc1 | inactive
92 | CN(C)CC#Cc1ccc([C@H]2[C@@H](CO)N(C(=O)C3CCC3)[C@H]2C#N)cc1 | inactive
93 | COC(=O)[C@H]1CN(C(=O)c2ccccc2)C(=O)N1 | inactive
94 | COc1cc2cc(CCCOC(=O)CCCC(=O)O)oc(=O)c2cc1OC | inactive
95 | O=C(CCNC(=O)OCC1c2ccccc2-c2ccccc21)NOCc1ccccc1 | inactive
96 | Cc1cccc(C)c1OCC(=O)NNC(=O)CCCn1c(=O)oc2ccccc21 | inactive
97 | CC(=O)NCCC(=O)Nc1cc(S(=O)(=O)N2CCCCC2)ccc1N1CCN(C)CC1 | inactive
98 | C[C@@H]1CCCCO[C@@H](CN(C)C(=O)Cc2ccccc2)[C@H](C)CN([C@H](C)CO)C(=O)c2cc(NS(=O)(=O)c3ccc(Cl)cc3)ccc2O1 | inactive
99 | CN(C)c1ccc2c(c1)[C@H]1C[C@@H](CC(=O)NCc3ccc(Oc4ccccc4)cc3)O[C@H](CO)[C@H]1O2 | inactive
